Results reported in PubChem BioAssay.
Calls of active or inactive are those of the source.

Biological target: Dihydroorotate dehydrogenase (quinone), mitochondrial (Plasmodium falciparum (isolate 3D7)) (UniProt Q08210)
Experiment: inhibition of P. falciparum DHODH – biochemical, C-terminal His tag, absorbance 600 nm, primary screen (AID 1175);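 note: recombinant parasite enzyme with a five histidine tag at its C terminus; test concentration not given here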
Conditions: PfDHODH enzyme, DCIP absorbance 600 nm; higher = more signal, called active from +8 up or from −8 down

Dihydroorotate dehydrogenase (quinone), mitochondrial (Plasmodium falciparum (isolate 3D7)), sequence (Q08210 whole entry, looked up): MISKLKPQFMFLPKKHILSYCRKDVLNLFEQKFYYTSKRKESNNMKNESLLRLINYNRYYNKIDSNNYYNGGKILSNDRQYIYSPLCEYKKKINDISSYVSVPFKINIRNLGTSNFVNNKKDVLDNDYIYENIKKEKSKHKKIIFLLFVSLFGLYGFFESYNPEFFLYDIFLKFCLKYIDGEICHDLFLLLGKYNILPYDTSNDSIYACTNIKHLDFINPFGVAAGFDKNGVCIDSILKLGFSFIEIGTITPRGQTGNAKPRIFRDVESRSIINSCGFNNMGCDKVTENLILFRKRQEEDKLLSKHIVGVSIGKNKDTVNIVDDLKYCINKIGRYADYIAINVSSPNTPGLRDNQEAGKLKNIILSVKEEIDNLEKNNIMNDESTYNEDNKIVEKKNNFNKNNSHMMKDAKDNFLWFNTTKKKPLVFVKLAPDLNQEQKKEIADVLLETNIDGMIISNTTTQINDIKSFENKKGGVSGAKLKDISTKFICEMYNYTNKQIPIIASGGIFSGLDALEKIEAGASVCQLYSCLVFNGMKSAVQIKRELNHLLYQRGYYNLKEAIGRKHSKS

Structure (SMILES)	composite z-score
Cc1cc(C)c(C(O)C2C=CC3C(=O)N(c4ccccc4)C(=O)C3N2Nc2ccccc2)c(C)c1 (stereo not given)	0.224 (inactive)
O=C1O[C@H](c2ccccc2)[C@H](c2ccccc2)N2[C@H]1[C@@H](C(=O)N1CCN(c3ncccn3)CC1)[C@]1(C(=O)Nc3ccc(C#CCCO)cc31)[C@H]2c1ccc(OCCO)cc1	-0.692 (inactive)
O=C1CSC(c2cccc([N+](=O)[O-])c2)N1c1ccccc1 (stereo not given)	-0.861 (inactive)
COC(=O)C(CC#Cc1ccc2c(c1)[C@]1(C(=O)N2)[C@H](c2ccc(O)cc2)N2[C@H](c3ccccc3)[C@H](c3ccccc3)OC(=O)[C@H]2[C@@H]1C(=O)O)C(=O)OC	-1.59 (inactive)
COCCCNC(=O)[C@@]1(Cc2ccccc2I)c2ccccc2C(=O)N(Cc2ccccc2Cl)[C@H]1c1ccc(CO)cc1	-0.278 (inactive)
COC(=O)[C@]1(Cc2ccccc2CN=[N+]=[N-])N=C(c2ccc(OCCCO)cc2)O[C@@H]1c1ccccc1	2.51 (inactive)
CN(C)CCCCCCNC(=O)[C@@H]1C[C@@H]2C(=O)NCC(=O)N2[C@@H]1c1ccc(O)cc1	-0.493 (inactive)
COC(=O)c1ccc(OC)c(/C=C\CC(CCc2ccccc2)OC(=O)c2ccncc2)c1 (stereo not given)	-3.1 (inactive)
CCOC(=O)C[C@H]1[C@H](OC(=O)Cc2ccc3c(c2)OCO3)[C@@H](NC(=O)c2ccccc2)c2cc(OCCCO)ccc2N1C(=O)c1ccc2ccccc2n1	-1.03 (inactive)
CCCNC(=O)[C@@]1(Sc2ccc(C)cc2)CC(=O)N(Cc2ccccc2)[C@@H]1c1ccc(CO)cc1I	-11.5 (active)
CC1(C)[C@@H]2CC(C(O)C3C=CC4C(=O)N(c5ccccc5)C(=O)C4N3Nc3ccccc3F)=C[C@@H]1C2 (stereo not given in full)	1.09 (inactive)
COc1ccc(C#Cc2ccc3c(c2)[C@]2(C(=O)N3)[C@H](C(N)=O)[C@H]3C(=O)O[C@H](c4ccccc4)[C@H](c4ccccc4)N3[C@@H]2c2ccc(O)cc2)cc1	0.817 (inactive)
COc1ccc([Si](C)(C)[C@@H]2[C@@H](CCO)O[C@]3(C(=O)N(Cc4ccc(N5C(=O)c6ccccc6Oc6ccccc65)cc4)c4ccccc43)[C@H]2C)cc1	-0.343 (inactive)
NC(=O)NCC#Cc1ccc2c(c1)[C@]1(C(=O)N2)[C@H](c2ccc(O)cc2)N2[C@H](c3ccccc3)[C@H](c3ccccc3)OC(=O)[C@H]2[C@@H]1C(=O)NC[C@H](O)c1ccccc1	-0.494 (inactive)
CO[C@H]1O[C@H](CO)[C@@H](OC(=O)c2ccc(Br)cc2)[C@@H]2OC(=O)[C@H](Cc3cccc(Br)c3)C/C=C/C[C@@H](Cc3cccc(Br)c3)C(=O)O[C@@H]12	-0.71 (inactive)
CO[C@H]1O[C@H](CO)[C@@H](OC(=O)Nc2cccc(F)c2)[C@H](OC(=O)Nc2ccc3c(c2)OCO3)[C@H]1OC(=O)Nc1ccc2c(c1)OCO2	-0.222 (inactive)
CC(C)C[C@H]1NC(=O)[C@H](C)NC(=O)[C@@]23C(=O)N[C@@H](Cc4ccccc4)C2[C@H](C)[C@@]2(C)O[C@H]2C3/C=C/C/C=C\CNC1=O (stereo not given in full)	-0.401 (inactive)
Cc1ccc(C(C)CC(O)C2C=CC3C(=O)N(Cc4ccccc4)C(=O)C3N2n2cnnc2)o1 (stereo not given)	-0.101 (inactive)

Structure (SMILES)	composite z-score
COCCCNC(=O)[C@@]1(Cc2ccccc2)COC(c2ccc(OCCCO)cc2)=N1	0.45 (inactive)
O=C1c2ccccc2[C@](Cc2ccccc2I)(C(=O)NC2CC2)[C@H](c2ccc(CO)cc2)N1Cc1ccccc1Cl	0.37 (inactive)
CCOC(=O)C[C@H]1[C@H](OC(=O)Cc2ccc3c(c2)OCO3)[C@@H](NC(=O)c2ccccc2)c2cc(OCCCO)ccc2N1C(=O)c1ccccc1	-1.11 (inactive)
CCOC(=O)C1=CC[C@@H](c2ccc(N(CC)CC)cc2)N(S(=O)(=O)c2ccc(C)cc2)[C@H]1c1ccc([N+](=O)[O-])cc1	-0.719 (inactive)
COC(=O)C(CC#Cc1ccc2c(c1)[C@]1(C(=O)N2)[C@H](C(=O)N2CCc3cc(OC)c(OC)cc3C2)[C@H]2C(=O)O[C@H](c3ccccc3)[C@H](c3ccccc3)N2[C@@H]1c1ccc(OCCO)cc1)C(=O)OC	-6.24 (inactive)
CC(C)N1C(=O)c2ccccc2[C@](C)(C(=O)O)[C@@H]1c1ccc(CO)cc1	-0.218 (inactive)
C=CCC(OC(C)=O)[C@@H]1[C@@H](N(Cc2ccc(-c3ccccc3)cc2)C(=O)c2cccc3ccccc23)c2cc(OCCCO)ccc2N1C(=O)c1ccc2ccccc2n1 (stereo not given in full)	-0.178 (inactive)
[N-]=[N+]=Nc1ccccc1[C@H]1OC(c2ccc(OCCCO)cc2)=N[C@@]1(Cc1ccccc1)C(=O)NCc1ccccc1	0.928 (inactive)
COCCCNC(=O)[C@]1(CCS(=O)(=O)c2ccccc2)N=C(c2ccc(OCCCO)cc2)O[C@@H]1c1ccccc1	0.888 (inactive)
NC(=O)NCC#Cc1ccc2c(c1)[C@]1(C(=O)N2)[C@H](c2ccc(OCCO)cc2)N2[C@H](c3ccccc3)[C@H](c3ccccc3)OC(=O)[C@H]2[C@@H]1C(=O)N1CCCCCCC1	0.769 (inactive)
O=C1C[C@@](C(=O)O)(c2ccc([N+](=O)[O-])cc2)[C@@H](c2ccc(CO)cc2)N1CC12CC3CC(CC(C3)C1)C2	-3.13 (inactive)
O=C1C[C@@](C(=O)NCc2ccccc2)(c2ccc([N+](=O)[O-])cc2)[C@@H](c2ccc(CO)cc2I)N1C1CCCCC1	0.634 (inactive)
COc1cccc(C[C@H]2C[C@@H](CO[Si](C(C)C)(C(C)C)C(C)C)N3C(=O)[C@]4(C(C)=O)O[C@]23[C@H]2C(=O)N(C)C(=O)[C@H]24)c1	0.564 (inactive)
COCC(=C=CC[C@@H](O)c1ccccc1OCCO)C[C@@H](O)COCc1ccccc1	-1.47 (inactive)
COC(=O)C(CC#Cc1ccc2c(c1)[C@]1(C(=O)N2)[C@H](C(=O)N2CCc3cc(OC)c(OC)cc3C2)[C@H]2C(=O)O[C@H](c3ccccc3)[C@H](c3ccccc3)N2[C@@H]1c1ccc(O)cc1)C(=O)OC	-22.8 (active)
CN1C(=O)C2C=CC(C(O)COCc3ccccc3)N(Nc3ccccc3)C2C1=O (stereo not given)	-0.284 (inactive)
Cc1ccccc1C(O)C1C=CC2C(=O)N(Cc3ccccc3)C(=O)C2N1n1cnnc1 (stereo not given)	-0.407 (inactive)
